This passage reports growth inhibition results from PubChem BioAssay (NCI).

Each structure is given as a SMILES string. About 79,000 compounds went through this panel and 15% of them were active in at least one assay; those are over-represented in the sample as a whole. Active and inactive are the calls of the source. Cut-off read from the data, not from the text of the source: active = growth inhibition above about 70%; inactive = the rest.

This test can be described thus: NCI Yeast Anticancer Drug Screen. Data for the rad50 strain (AID 155).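 Note: 0% = growth of vehicle-only cultures of the same strain.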 The following applies: S. cerevisiae rad50 strain growth inhibition; at 50.0 µM; stronger effect = higher value. The method, boiled down:
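Relative growth inhibition (compound vs vehicle) was measured in yeast with a defined repair-gene alteration.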
As for `COc1ccc([N+](=O)[O-])cc1`, the growth inhibition is 23.6% (inactive).

Take `CC(Cl)CN1CCCCC1` (centres undefined) (tested in a mixture with another compound): the growth inhibition was 15.2% (inactive).

With `COc1cc2c(cc1OC)-c1c3c(cc4c1[C@@H](C2)N(C)CC4)OCO3`, the growth inhibition was -23.8% (inactive).

`O=C(O)[C@H](O)[C@@H](O)C(=O)O.[Pb]`: the growth inhibition was 7.05% (inactive).

For `O=C(NCCc1ccccn1)c1ccc2cc(C(=O)N3CC(CCl)c4ccc([N+](=O)[O-])cc43)[nH]c2c1` (centres undefined), the growth inhibition was 8.65% (inactive).

For `CN(C)[C@@H]1C(=O)C(C(N)=O)=C(O)[C@]2(O)C(=O)C3C(=O)c4c(O)ccc(Cl)c4[C@](C)(O)[C@H]3C[C@@H]12` (some centres undefined), the growth inhibition was -6.15% (inactive).

Regarding `Cc1cc(C)c(O)c(C)c1`, the growth inhibition was 10.2% (inactive).

As for `N#CC(N)c1ccccc1` (centres undefined), the growth inhibition was 13.7% (inactive).

As to `N#Cc1ccccn1`, the growth inhibition was 13.1% (inactive).

For the compound `CCCCCCCC/C=C\CCCCCCCC(=O)OCC(COC(=O)CCCCCCC/C=C\CCCCCCCC)OC(=O)N(CCCl)CCCl`, the growth inhibition was -29.2% (inactive).

Consider `COC(=O)C(C)N(CCCl)P1(=O)OCCCN1CCCl` (centres undefined), for which the growth inhibition is 49.2% (inactive).

Regarding `N#CS.N=C=S.O=N[O-].[Co+3].[NH-]CC[NH-].[NH-]CC[NH-]`, the growth inhibition was -6.55% (inactive).

`ClCc1ccccc1`: the growth inhibition was 40% (inactive).

`CCC1CN(CC(=O)c2ccc(Br)cc2)CCO1` (centres undefined): the growth inhibition is 5.4% (inactive).

As to `CC(=O)C(C(C)=O)C(C)=O.[Cr]`, the growth inhibition was 4.85% (inactive).

For the compound `O=C(Cc1nc2ccccc2c(=O)n1-c1c(Cl)cccc1Cl)c1ccncc1`, the growth inhibition is 2.45% (inactive).

In the case of `CCCCOP(=O)(Nc1ccc(Cl)cc1)OCCCC`, the growth inhibition was 99.3% (active).

`CCOS(=O)(=O)c1ccc(C)cc1`: the growth inhibition was 13.8% (inactive).

On to `CC(C)=CC1CC(=[N+]=[N-])C(=O)C1(C)C` (centres undefined), for which the growth inhibition was 33.5% (inactive).

`Cc1ccc(-n2c(=O)[nH]c3ccccc3c2=O)cc1[N+](=O)[O-]`: the growth inhibition is 12.9% (inactive).

On to `O=[N+]([O-])c1ccc2c(c1)[O][Sn]([I])([I])[O]2`, for which the growth inhibition is -6% (inactive).

As for `O=C(CN1C(=O)C2CCCCC2C1=O)N1CC1` (centres undefined), the growth inhibition is -7.8% (inactive).

Regarding `NC1C(=O)NC(=O)NC1=O`, the growth inhibition was 4.2% (inactive).

As to `ClCCN(CCCl)c1ncnc2c1ncn2Cc1ccccc1`, the growth inhibition was 2.9% (inactive).

For `O=P(N1CCNCC1)(N1CCNCC1)N1CCNCC1`, the growth inhibition is -20.1% (inactive).

Regarding `CCNP(=O)(OCC)OCC`, the growth inhibition is 9.9% (inactive).

`COc1cc2c(cc1OC)CC[N+](C)=C2`: the growth inhibition was 5.65% (inactive).

In the case of `CCOP(=S)(Oc1ccccc1[N+](=O)[O-])c1ccccc1` (centres undefined), the growth inhibition is 6.85% (inactive).

In the case of `NCCn1ccc2ccccc21`, the growth inhibition is 8.2% (inactive).

In the case of `ClC1=C(Cl)C2(Cl)C3C4CC(C5OC45)C3C1(Cl)C2(Cl)Cl` (centres undefined), the growth inhibition is 27.4% (inactive).

On to `OC(Cc1ccccn1)C(Cl)(Cl)Cl` (centres undefined), for which the growth inhibition is -10.2% (inactive).

For the compound `O=NC1C(=O)NC(=O)NC1=O`, the growth inhibition was 1.75% (inactive).

On to `C[C@]12CC[C@H](O)C=C1CC[C@@H]1[C@@H]2CC[C@]2(C)C(c3ccc(=O)oc3)CC[C@]12O` (some centres undefined), for which the growth inhibition was -2.85% (inactive).

With `O=[N+]([O-])c1ccc(SC2CCCCCCC2Br)c([N+](=O)[O-])c1` (centres undefined), the growth inhibition is -16.9% (inactive).

For `CN(C)/N=C/c1c[nH]c2ccccc12`, the growth inhibition is -13.9% (inactive).

As for `CC(=O)OCC1OC(S[As](C)C)C(OC(C)=O)C(OC(C)=O)C1OC(C)=O` (centres undefined), the growth inhibition was -2.85% (inactive).

Turning to `COCC(=O)CP(=O)(OC)OC`, the growth inhibition is -20.6% (inactive).

Take `OCCC[n+]1cccc2ccccc21`: the growth inhibition is -11.2% (inactive).

In the case of `CC1=CC(=Nc2ccc(N(CCCl)CCCl)cc2)C=C(C)C1=O`, the growth inhibition was 3.2% (inactive).
